# Data reported in PubChem BioAssay (NCATS).
# Values joined by “and” are separate entries in the source; they are usually repeats but may differ in a detail not shown here. Equal entries are not always repeated. Results filed as inconclusive are left out. Where a call stands in place of a potency, no number is given. Active and inactive are the calls of the source. Unless noted, calls come from the whole dose curve; as a rule, active = well fitted curve in the direction sought with a large enough effect; inconclusive = small, poorly fitted or top-dose-only effect, or another doubt; inactive = no such curve, though single readings can be large; an effect the other way counts as inactive or inconclusive.
# Key:
# [1] = qHTS Assay for Lipid Storage Modulators (AID 1519; calls by dose curve); conditions: Drosophila S3 cells, BODIPY lipid droplet/cell ratio, laser cytometry, cells loaded with oleic acid
# Summary of the method: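 Cells seeded at 5,000 per well were treated with compounds over a concentration series and loaded with oleic acid (400 uM, as added). Lipid droplet fluorescence (488 nm excitation, 500-530 nm channel) was read by laser-scanning cytometry and normalized to 20 uM Triacsin C.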
# [2] = molecular target: alpha-glucosidase (Oryza sativa, rice) (UniProt Q653V4); assay: Counterscreen for Glucocerebrosidase Inhibitors: qHTS Assay for Rice alpha-Glucosidase at pH 5.0 (AID 997); conditions: rice alpha-glucosidase enzyme activity; series mostly up to 76.9 µM
# Summary of the method: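 Endpoint fluorogenic assay at pH 5.0: compounds (0.7 nM to 77 uM) titrated against 4 nM rice enzyme and 400 uM 4-MU-alpha-glucoside for 20 min at room temperature; NaOH/glycine stop, read ex 365/em 440 nm, Hill-fitted AC50.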
# [3] = molecular target: Alpha-galactosidase (Coffea arabica) (UniProt Q42656); assay: Counterscreen for Glucocerebrosidase Inhibitors: qHTS Assay for Coffee Bean alpha-Galactosidase at pH 5.9 (AID 998); conditions: coffee bean alpha-galactosidase enzyme assay; series mostly up to 76.9 µM
# Alpha-galactosidase (Coffea arabica), sequence (Q42656 whole entry, looked up): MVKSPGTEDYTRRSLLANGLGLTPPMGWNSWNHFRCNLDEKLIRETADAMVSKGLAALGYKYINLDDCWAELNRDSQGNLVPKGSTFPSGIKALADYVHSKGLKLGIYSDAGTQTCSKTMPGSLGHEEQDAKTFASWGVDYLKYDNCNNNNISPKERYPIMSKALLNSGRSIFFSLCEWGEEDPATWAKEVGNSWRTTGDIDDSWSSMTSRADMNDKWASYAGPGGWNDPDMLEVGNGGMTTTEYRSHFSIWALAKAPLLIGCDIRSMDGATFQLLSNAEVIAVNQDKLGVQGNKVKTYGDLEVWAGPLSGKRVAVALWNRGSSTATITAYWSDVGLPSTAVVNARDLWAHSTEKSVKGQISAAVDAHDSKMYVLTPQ
# Summary of the method: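 Enzyme 2 nM + cpd (0.7 nM–77 uM titration) + 4-MU-alpha-Gal 80 uM, pH 5.9 citrate/Tween-20, RT 20 min, NaOH/glycine stop pH 10, fluor 365/440. Normalized to no-enzyme and full-activity controls; Hill-fit AC50.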
# [4] = Validation of Assay for Modulators of Lamin A Splicing (AID 1459; active = well fitted curve in the direction sought with a large enough effect in the signal ratio; the % refers to the signal ratio;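 note: cells exposed to compound for two days before reading; ratio rise marks activators and ratio drop marks inhibitors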); conditions: Lamin A splicing dual RFP/GFP fluorescence reporter; series mostly up to 9.22 µM
# Summary of the method: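 S3 HeLa cells stably expressing a lamin A-EGFP splicing minigene and DsRed2 were seeded at 600 cells/well in Opti-MEM with 2% FBS, pin-dosed, and incubated 48 hrs at 37 °C, 5% CO2. Laser-scanning cytometry (488 nm) gave GFP/RFP total intensity ratio.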
# [5] = molecular target: DNA repair nuclease/redox regulator APEX1 (Homo sapiens) (UniProt P27695); assay: qHTS Validation Assay for Inhibitors of the Human Apurinic/apyrimidinic Endonuclease 1 (APE1) (AID 1705;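 note: TAMRA fluorescence gain over two minutes as APE1 cuts a quenched THF abasic duplex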); conditions: purified APE1 endonuclease activity, fluorescence, titration; series mostly up to 57.1 µM
# DNA repair nuclease/redox regulator APEX1 (Homo sapiens), sequence (P27695 whole entry, looked up): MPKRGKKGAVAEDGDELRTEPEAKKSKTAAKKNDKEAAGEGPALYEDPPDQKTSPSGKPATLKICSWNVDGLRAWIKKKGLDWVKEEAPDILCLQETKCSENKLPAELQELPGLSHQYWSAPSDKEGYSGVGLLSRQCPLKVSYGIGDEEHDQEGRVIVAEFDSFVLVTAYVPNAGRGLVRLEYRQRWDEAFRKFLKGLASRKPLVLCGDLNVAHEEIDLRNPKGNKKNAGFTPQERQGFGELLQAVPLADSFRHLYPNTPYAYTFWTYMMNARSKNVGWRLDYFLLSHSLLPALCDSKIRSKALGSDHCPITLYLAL
# Summary of the method: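 Human APE1 was preincubated with compound for 15 min at room temperature, then 50 nM (final) THF-abasic double-stranded DNA substrate bearing 5'-TAMRA and 3'-BHQ-2 was added. Incision-driven fluorescence rise (ex 525/em 598 nm) was read kinetically.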
# [6] = molecular target: Endonuclease 4 (Escherichia coli (strain K12)) (UniProt P0A6C1); assay: Counterscreen for APE1 Inhibitors: qHTS Validation Assay for Inhibitors of Endonuclease IV (AID 1708); conditions: E. coli endonuclease IV, DNA cleavage fluorescence; series mostly up to 57.1 µM
# Summary of the method: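 Conditions: 2 nM enzyme, 50 nM TAMRA/BHQ-2 substrate, pH 7.5 Tris buffer with 2 mM MgCl2, RT. Compound preincubation 15 min; readout three fluorescence reads 60 s apart, third-minus-first.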
# [7] = qHTS for differential inhibitors of proliferation of Plasmodium falciparum line 7G8 (AID 1815); conditions: Plasmodium falciparum 7G8 proliferation inhibition; series mostly up to 28.7 µM;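 note: parasite growth measured after three days of incubation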
# [8] = qHTS for differential inhibitors of proliferation of Plasmodium falciparum line GB4 (AID 1816); conditions: Potency: Plasmodium falciparum GB4 proliferation inhibition; series mostly up to 28.7 µM;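 note: parasite growth measured after 72 h incubation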
# [9] = qHTS for differential inhibitors of proliferation of Plasmodium falciparum line 3D7 (AID 1876);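 note: parasite growth measured after three days of culture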; conditions: P. falciparum 3D7 proliferation inhibition; series mostly up to 28.7 µM
# [10] = qHTS for differential inhibitors of proliferation of Plasmodium falciparum line D10 (AID 1877); conditions: series mostly up to 28.7 µM;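 note: parasites grown with compound for 72 h before DNA staining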
# [11] = measured here: cell count channel max response
# [12] = measured here: lipid channel max response
Structure (SMILES),"activity change, negative = inhibition ([1]; at 57.5 µM (top of the series))","max response [1, 11]","max response [1, 12]",outcome [2],outcome [3],outcome [4],"activity change, negative = inhibition ([1]; at 25.7 µM (top of the series))",Potency [5],outcome [6],Potency [7],Potency [8],Potency [9],Potency [10]
NC(=O)CS(=O)C(c1ccccc1)c1ccccc1 (stereo unspecified),4.67% (inactive),3.09%,10.7%,–,–,–,–,–,–,–,–,–,–
CC(C)c1cccc(C(C)C)c1O,–,-4.81%,-3.68%,inactive,inactive,inactive,-0.519% (inactive),inactive,inactive,inactive,inactive,inactive,inactive
O=c1oc2ccccc2c(O)c1Cc1c(O)c2ccccc2oc1=O,–,-11.3%,-10.4%,–,–,–,0.983% (inactive),–,–,–,–,–,–
O=P1(N(CCCl)CCCl)NCCCO1 (stereo unspecified),0.148% (inactive),-27.9%,-28.7%,inactive,inactive,–,–,inactive,inactive,inactive,inactive,inactive,inactive
C[C@]12CCC(=O)C=C1CC[C@@H]1[C@@H]2CC[C@]2(C)C(=O)CC[C@@H]12,0.917% (inactive),67.2%,68.1%,inactive,inactive,inactive,–,inactive,inactive,–,–,inactive,–
NC(=O)c1cc([N+](=O)[O-])cc([N+](=O)[O-])c1,2.42% (inactive),0.174%,7.25%,–,–,–,–,–,–,–,–,–,–
NCCc1ccc(O)cc1,–,–,–,inactive,inactive,inactive,–,inactive,inactive,inactive,inactive,inactive,inactive
CCC1(CC)C(=O)C=CNC1=O,5.04% (inactive),-5.28% and 19.1%,-7.28% and 25.2%,–,–,–,-2.39% (inactive),–,–,–,–,–,–
Cn1c(=O)c2[nH]cnc2n(C)c1=O,8.67% (inactive),-7.33% and -5.65% and 13.2%,-6.71% and -6.91% and 31.3%,–,inactive,–,-0.949% (inactive) and -1.67% (inactive),–,–,–,–,–,–
CCC1(c2ccc(N)cc2)CCC(=O)NC1=O (stereo unspecified),–,–,–,–,–,inactive,–,inactive,inactive,inactive,inactive,inactive,inactive
